Assay results reported in the OligoGym collection.

Target: APOL1
Test: pooled miR-30 sensor sort-seq; sequence = guide strand
Conditions: shRNA
Note: reference of the scale not given here.

| Sequence | sensor-assay potency score (higher = more potent) |
| --- | --- |
| TTTTGTTGCACCCTCGCTCCAG | -0.279 |
| TAACTCTTGGGCTTTCTCCATT | -0.755 |
| TTGTCTTGCAAGGTTGTCCAGA | -0.407 |
| TATCCAACTGTTCTAACTCTTG | -1.08 |
| TTTGAGGATCTCCAGTATCTGT | -1.27 |
| TATCGTGCCAGTTTTTGTCTTT | -0.367 |
| TCAAGCTCACTTTTCAACCGAG | -0.112 |
| TTTGTTGCACCCTCGCTCCAGC | -0.393 |
| TTCATTAACCCTCTCCACCTGT | -0.144 |
| TTGTCTTTCATGATCATTTGTC | 0.325 |
| TTAGTCTAAAGTAAACTGCTTC | -0.132 |
| TAGCTTCTCCTCCAGCTCCTGA | -0.925 |

Target: APTX
Test: as above
Conditions: shRNA

| Sequence | sensor-assay potency score (higher = more potent) |
| --- | --- |
| TCAGTGATCTTGGTCTCTGGGC | -0.249 |
| TTGCTGTCGAGAACATTTCTTA | -0.631 |
| TATCAGTGATCTTGGTCTCTGG | -0.564 |
| TTTCTTATCAGTGATCTTGGTC | -0.281 |
| TGGAAGTCTGATTCGCTGGTGC | -0.603 |
| TATAGAATCACTGTTGCCTGAT | 0.198 |
| TTATCAGTGATCTTGGTCTCTG | -0.647 |

Target: ARF4
Test: as above
Conditions: shRNA

| Sequence | sensor-assay potency score (higher = more potent) |
| --- | --- |
| TTATACAGAATGGTTGTCTTGC | 0.842 |
| TTGACAGCCAGTCAAGTCCTTC | -0.84 |
| TTATCAAACATGTCCTTGGTTA | -0.479 |
| TACTGTGAAACAAATGTTCTTA | 0.474 |
| TTTATCAAACATGTCCTTGGTT | 0.237 |
| ATCTTGACCACCAACATCCCAT | -0.565 |
| AATTTTATCAAACATGTCCTTG | -0.486 |
| TACCACAAAAATAAGACCCTGG | 0.855 |
| TAATTTTGTTGTAACAAGCCTA | -0.0701 |
| TTTGTTTGCAAAAAGTAGCAGC | -0.61 |
| TTTCACGATCGTTGCTATCTAC | 0.0471 |
| AATTTTGTTGTAACAAGCCTAG | -0.535 |
| TTGAACATACCATGTTCTGTTA | -0.718 |
| TTGTGTTGCACAAGTGGCTTGA | 0.462 |
| TAATTCTATCTTGACCACCAAC | -1.26 |
| TTCTATCTTGACCACCAACATC | -1.78 |
| TTGTCTTGCCAGCAGCATCCAA | -0.778 |
| TTCCACATTAAAACCAATGGTA | -0.547 |
| TTCTGTTACGAAGAGACTGAAG | -1.25 |
